Most compounds without a hit are left out; they make up all but 2.3% or so of the library.
M1 ag: human M1 muscarinic receptor agonists, primary screen, Fluo-8 calcium fluorescence, CHO-K1 cells, HTS. Muscarinic acetylcholine receptor M1 (Homo sapiens), P11229. CHO-K1 hM1, agonist mode; 0% DMSO, 100% acetylcholine EC100. activation, % at 3 µM. 360,000 tested, 0.33% active. AID 588814, 2011;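 active = activation above the run's mean compound activation plus 3 SD, cut at about 16% in these data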;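 also: peak over basal fluorescence ratio within a 140 s kinetic read after compound addition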
Target sequence (P11229 whole entry, looked up): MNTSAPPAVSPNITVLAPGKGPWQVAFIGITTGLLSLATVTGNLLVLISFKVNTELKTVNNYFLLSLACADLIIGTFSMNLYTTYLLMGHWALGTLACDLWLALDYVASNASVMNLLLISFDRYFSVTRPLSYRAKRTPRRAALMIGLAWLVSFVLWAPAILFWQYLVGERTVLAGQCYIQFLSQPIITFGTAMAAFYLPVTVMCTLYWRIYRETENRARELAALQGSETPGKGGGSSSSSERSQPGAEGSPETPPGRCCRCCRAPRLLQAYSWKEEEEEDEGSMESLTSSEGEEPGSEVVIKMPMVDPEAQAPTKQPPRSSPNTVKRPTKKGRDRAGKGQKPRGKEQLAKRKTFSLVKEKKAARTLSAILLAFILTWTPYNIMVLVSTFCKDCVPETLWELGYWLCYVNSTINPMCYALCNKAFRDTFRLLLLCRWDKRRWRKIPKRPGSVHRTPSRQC
CHO-K1 Ca antag: M1 antagonist counterscreen hit in parental CHO-K1 cells. ATP-induced calcium, Fluo-8 fluorescence. inhibition, % at 3 µM. 360,000 tested, 0.6% active. AID 602250;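 active = inhibition above a per-plate cutoff, the plate's mean sample inhibition plus 3 SD, cut at about 24% in these data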;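 also: 0% = DMSO plus EC80 ATP and 100% = DMSO alone without ATP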
M1 PAM parental: nonselective calcium activators in parental CHO-K1 cells, primary screen, counter-screen for M1 PAM project, cell-based, Fluo-8 calcium fluorescence, full deck, 1536-well | ATP EC20; 0% at ATP EC20, 100% at ATP max | activation, % at 3 µM | 360,000 tested, 0.02% active | AID 602247, 2012;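 active = activation above the run cutoff, the mean activation of all test compounds plus 3 SD, cut at about 40% in these data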;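 also: peak over basal fluorescence ratio in a 140 s read after ATP addition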
CHRM1 PAM: human M1 muscarinic receptor positive allosteric modulators, primary screen, CHO-K1 cells, Fluo-8 calcium fluorescence, 1536-well; Muscarinic acetylcholine receptor M1 (Homo sapiens), P11229; CHO-K1 hM1, ACh EC20; 0% = ACh EC20, 100% = maximal ACh; activation, % at 3 µM; 360,000 tested, 0.088% active; AID 588819, 2011; in the data active = activation above about 19%, passing the limit was not always enough
M1 ag parental: counter-screen for M1 agonists: effect in parental CHO-K1 cells; Fluo-8 calcium fluorescence; scaled to maximal ATP response, vehicle zero; activation, % at 3 µM; 360,000 tested, 0.48% active; in the data active = activation above about 15%;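 also: untransfected CHO-K1 host cells lacking M1 receptor as counterscreen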
CHRM1 antagonist: human M1 muscarinic receptor antagonists, primary screen, CHO-K1 cells, Fluo-8 calcium fluorescence, 1536-well; CHO-K1 hM1, ACh EC80 antagonist; 360,000 tested, 1.3% active; AID 588852, 2011; Muscarinic acetylcholine receptor M1 (Homo sapiens), P11229; inhibition, % at 3 µM;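 active = percent inhibition above its own plate's cutoff, namely the mean of that plate's compound wells plus 3 SD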;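 also: peak over basal fluorescence ratio during 140 s after agonist addition; 0% = ACh EC80 plus DMSO and 100% = DMSO alone without agonist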
* hit, by the source's call.

Screening C/C(CC(C)C)=N\NC(=O)Nc1ccccc1 returned M1 ag -6, CHO-K1 Ca antag -11, M1 PAM parental 21, CHRM1 PAM 7, M1 ag parental 0 and CHRM1 antagonist -6.
O=C(c1cc(=O)[nH]c2ccccc12)N1CCN(S(=O)(=O)c2ccc(Cl)cc2)CC1 was read as M1 ag -1, CHO-K1 Ca antag -7, M1 PAM parental -1, CHRM1 PAM -10, M1 ag parental 9 and CHRM1 antagonist 23.
`CC1=C/C(=N\OC(=O)/C=C/c2ccccc2)C(C)=CC1=O` gave M1 ag 1, CHO-K1 Ca antag 28*, M1 PAM parental -4, CHRM1 PAM 11, M1 ag parental 0 and CHRM1 antagonist 0.
For O=C(Nc1cc(-c2ccccc2)nn1-c1ccccc1)c1ccccc1F the results were M1 ag -3, CHO-K1 Ca antag -14, M1 PAM parental 8, CHRM1 PAM 6, M1 ag parental 0 and CHRM1 antagonist 2.
Screening CCOc1ccc(NC(=S)NC(=O)c2cnn(CC)c2)c([N+](=O)[O-])c1 returned M1 ag -3, CHO-K1 Ca antag -5, M1 PAM parental 10, CHRM1 PAM 5, M1 ag parental 2 and CHRM1 antagonist -2.
Cc1ccc(S(=O)(=O)N2CCOC2CNC(=O)C(=O)NCC(C)C)cc1 (stereo not given) was read as M1 ag 3, CHO-K1 Ca antag -11, M1 PAM parental 1, CHRM1 PAM 24*, M1 ag parental 1 and CHRM1 antagonist -29.
`COc1ccc(C(=O)N2CCN(S(=O)(=O)c3ccc(F)cc3)CC2)cc1OC` gave M1 ag -8, CHO-K1 Ca antag 9, M1 PAM parental 7, CHRM1 PAM 12, M1 ag parental 20* and CHRM1 antagonist -6.
For CCCCNC(=O)C1(C)CCN1C(=O)c1cc(OC)ccc1Br (stereo not given) the results were M1 ag -2, CHO-K1 Ca antag -1, M1 PAM parental 0, CHRM1 PAM 4, M1 ag parental 0 and CHRM1 antagonist -10.
Screening CCC1CCCCN1Cc1ccc(CNC(=O)CCc2nnc3ccc(N4CCCCC4)nn23)o1 (stereo not given) returned M1 ag -6, CHO-K1 Ca antag -10, M1 PAM parental -13, CHRM1 PAM -17, M1 ag parental 0 and CHRM1 antagonist 43*.
CCc1ccc(C(CNC(=O)c2ccc3c(=O)n(-c4ccccc4F)c(=S)[nH]c3c2)N(C)C)cc1 (stereo not given) was read as M1 ag -5, CHO-K1 Ca antag 4, M1 PAM parental -3, CHRM1 PAM -19, M1 ag parental 2 and CHRM1 antagonist 37*.
Screening O=C(N/N=C/c1cc2ccccc2nc1Cl)/C(=C/c1cccs1)NC(=O)c1ccccc1 returned M1 ag -1, CHO-K1 Ca antag -8, M1 PAM parental -20, CHRM1 PAM -1, M1 ag parental 3 and CHRM1 antagonist 3.
Screening COc1ccc(C(=O)N2CCCCC2c2cc(C(=O)NCc3ccc(F)cc3)no2)cc1 (stereo not given) returned M1 ag 0, CHO-K1 Ca antag 15, M1 PAM parental -5, CHRM1 PAM 15, M1 ag parental 3 and CHRM1 antagonist -18.
Screening O=C(C1CCC(CNc2nc(=S)[nH]c3ccccc23)CC1)N1CCN(c2ccc(F)cc2)CC1 (stereo not given) returned M1 ag -7, CHO-K1 Ca antag -2, M1 PAM parental -10, CHRM1 PAM -13, M1 ag parental 0 and CHRM1 antagonist 33*.
O=C(NCc1ccccc1C(F)(F)F)c1cccc2c1C(=O)c1ccc(N3CCC(N4CCCCC4)CC3)cc1S2(=O)=O was read as M1 ag 2, CHO-K1 Ca antag -1, M1 PAM parental 15, CHRM1 PAM -28, M1 ag parental 11 and CHRM1 antagonist 39*.

Source: PubChem
